{"source": "PubChem BioAssay AID1578", "about": "(Sanford-Burnham Center for Chemical Genomics, 2009)", "note": "Screen size: about 290,000 compounds; about 3,000 (1%) were called active. The list comes from a sample in which actives are over-represented; it also holds similar structures and randomly drawn compounds. Values without a mark were called inactive. No stated cut-off is given here; in the data, active means inhibition mostly above about 36% (no sharp cut-off); inactive means mostly below about 34%.", "data": [{"experiment": "NOD1 signaling inhibitors, primary screen, cell-based, luminescence, uHTS (AID 1578);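 further: HEK-293T reporter cells stimulated with the NOD1 agonist gamma-tri-DAP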", "conditions": "NOD1-driven NF-kB luciferase reporter cells, at 4 µM, stronger effect = higher value", "values": [{"smiles": "Clc1nc(Oc2ccccc2)nc(-c2cn(-c3ccccc3)c3ccccc23)n1", "inhibition": "-9.4%"}, {"smiles": "O=C(NNC1=C(C(=O)C(F)(F)F)CCC1)c1cccc(O)c1", "inhibition": "-26.1%"}, {"smiles": "COc1cccc(NC(=O)C2CCN(S(C)(=O)=O)CC2)c1", "inhibition": "-30.4%"}, {"smiles": "CN=c1scc(-c2ccccc2F)n1/N=C/c1ccc(O)c(O)c1O", "inhibition": "-44.9%"}, {"smiles": "O=C(Nc1cccc(-c2cnc3ccccc3n2)c1)c1ccccc1", "inhibition": "-0.8%"}, {"smiles": "Cc1sc2nc[nH]c(=S)c2c1-c1ccccc1", "inhibition": "99.2% (active)"}, {"smiles": "c1ccc(-c2ccc(-c3nc(-c4ccncc4)no3)cc2)cc1", "inhibition": "28.9%"}, {"smiles": "COc1cccc(-c2nc(-c3ccncc3)no2)c1", "inhibition": "-5.3%"}, {"smiles": "COc1ccc(OCC(=O)Nc2ccc(NC(=O)c3ccccc3Cl)c(OC)c2)cc1", "inhibition": "-16.9%"}, {"smiles": "CCn1c(SCC(=O)N/N=C/c2ccccc2OCC(=O)O)nnc1-c1ccc(C(C)(C)C)cc1", "inhibition": "86.7% (active)"}, {"smiles": "CCOC(=O)c1ccc(NC(=O)COc2ccc(S(=O)(=O)NC(C)(C)C)cc2)cc1", "inhibition": "-33.5%"}, {"smiles": "Cc1ccc2c(c1)Oc1ccc(NC(=O)CCCl)cc1C(=O)N2", "inhibition": "0.2%"}, {"smiles": "O/N=C/c1ccccc1Oc1ccc(Cl)cc1", "inhibition": "72.6% (active)"}, {"smiles": "COc1ccc(C(=O)/C=C/Nc2ccc(S(=O)(=O)Nc3nc(C)cc(C)n3)cc2)cc1OC", "inhibition": "-18.8%"}, {"smiles": "CCOC(=O)c1nnc2cc(-c3ccccc3)nn2c1C", "inhibition": "-32.6%"}, {"smiles": "CCOc1ccc(NC(=O)COC(=O)Cc2ccc(S(=O)(=O)N3CCOCC3)s2)cc1", "inhibition": "5.1%"}, {"smiles": "COc1ccc(-c2nnc(SCC(=O)N(Cc3ccccc3)C(C)(C)C)o2)cc1OC", "inhibition": "58.8% (active)"}, {"smiles": "C/C(=N\\NC(=O)c1c(C)nc2ccccn12)c1cccc([N+](=O)[O-])c1", "inhibition": "-11.1%"}, {"smiles": "Cc1cc(NC(=O)CCC(=O)N(CC(=O)NC2CCCC2)c2cccc(F)c2)no1", "inhibition": "-29.1%"}, {"smiles": "COC(=O)C1CN(C(=O)COc2ccccc2)c2ccccc2O1", "note": "(stereo unspecified)", "inhibition": "15.9%"}, {"smiles": "Cc1ccccc1-n1c(=O)cc(NCc2ccc3c(c2)OCO3)[nH]c1=O", "inhibition": "-1.9%"}, {"smiles": "O=C(c1ccccc1)N1CCCCC(Cl)C1=O", "note": "(stereo unspecified)", "inhibition": "-29.3%"}, {"smiles": "CCCCCc1ccc(-c2ccc(/C=C/C(N)=O)cc2)nc1", "inhibition": "-38.2%"}, {"smiles": "COCCNC(=O)CCCCCN1C(=O)CCC1=O", "inhibition": "48.6% (active)"}, {"smiles": "CCOC(=O)/C(=C\\c1cccnc1)C(=O)c1cc(C(C)=O)c(Nc2ccccc2)s1", "inhibition": "102% (active)"}, {"smiles": "CCN(C(=O)CSc1nncs1)c1c(N)n(Cc2ccccc2)c(=O)[nH]c1=O", "inhibition": "4.6%"}, {"smiles": "CCCc1ccc(S(=O)(=O)NCC2CCCN2CC)cc1", "note": "(stereo unspecified)", "inhibition": "-7.8%"}, {"smiles": "Cc1ccc(CN2C3CCCC2CC(NC(=O)c2ccc(C)cc2)C3)cc1", "note": "(stereo unspecified)", "inhibition": "-21.4%"}, {"smiles": "Oc1[nH]c2ccccc2c1C=Nc1ccc2c(c1)OCO2", "inhibition": "14.2%"}, {"smiles": "COc1ccc(C(=O)Nc2ccc3c(c2)C(=O)N(C)C3=O)cc1OC", "inhibition": "-3.5%"}, {"smiles": "CC(C)Cn1c(N)c(C(=O)COC(=O)c2ccc(O)cc2)c(=O)n(C)c1=O", "inhibition": "-0.8%"}, {"smiles": "O=[N+]([O-])c1ccc(C2Nc3cccc4cccc(c34)N2)cc1", "inhibition": "25.1%"}, {"smiles": "CC1CCN(C(=O)C2CCN(S(=O)(=O)c3ccc(-n4cnnn4)cc3)CC2)CC1", "inhibition": "-10.6%"}, {"smiles": "Cc1ccc(S(=O)(=O)N(C)C)cc1NC(=O)C1CCCC1", "inhibition": "18.4%"}, {"smiles": "COc1ccc(-n2c(C)cc(C(=O)CCl)c2C)cc1", "inhibition": "39.1%"}, {"smiles": "FC(F)(F)Oc1ccc(NC(=S)Nc2ccccc2N2CCOCC2)cc1", "inhibition": "4.5%"}, {"smiles": "O=C(c1ccco1)N(Cc1ccccc1)c1cccc([N+](=O)[O-])c1", "inhibition": "24%"}, {"smiles": "CCCCC(=O)Nc1cccc(-c2cn3ccccc3n2)c1", "inhibition": "-43.7%"}, {"smiles": "Cc1ccccc1NC(=O)CC1c2ccccc2CC(C)(C)N1C", "note": "(stereo unspecified)", "inhibition": "-25.6%"}, {"smiles": "COC(=O)c1ccc(N/N=C/c2cc([N+](=O)[O-])cc(OC)c2O)cc1", "inhibition": "-49.6%"}, {"smiles": "Cc1ccc(NC(=O)Nc2nnc(CSCCOc3ccc(Cl)cc3)s2)cc1", "inhibition": "-1.1%"}, {"smiles": "O=C(O)CCc1cc(I)c(Oc2ccc(O)c(I)c2)c(I)c1", "inhibition": "51.7% (active)"}, {"smiles": "COc1ccc(CN2CCNC(=O)C2CC(=O)NCCc2cnccn2)cc1C", "note": "(stereo unspecified)", "inhibition": "-22.4%"}, {"smiles": "O=C(O)c1cccc(NC(=S)N/N=C/c2cccnc2)c1", "inhibition": "-15.4%"}, {"smiles": "COc1ccc(-n2c(C)cc(/C=C3/SC(=S)N(C)C3=O)c2C)cc1", "inhibition": "-25.3%"}, {"smiles": "CCSc1nc(N)c(C#N)c(-c2ccccc2Cl)c1C#N", "inhibition": "-2.6%"}, {"smiles": "Cc1ccc(N/N=C(/Sc2nnnn2-c2ccccc2)C(=O)c2ccccc2)cc1", "inhibition": "-42.4%"}, {"smiles": "Cc1ccc(C(=O)NC(=S)N2CCN(c3cc(C)ccc3C)CC2)cc1", "inhibition": "55.1% (active)"}, {"smiles": "CN(C)c1ccc(/C=C(\\C#N)c2ccccn2)cc1", "inhibition": "73.6% (active)"}, {"smiles": "CC(=O)Nc1cc2c(ccc3ccccc32)oc1=O", "inhibition": "-21.7%"}, {"smiles": "Cc1sc2ncnc(NCc3ccco3)c2c1C", "inhibition": "-21.2%"}, {"smiles": "CN(C)c1nc(C=C(C#N)C#N)c(Cl)n1-c1ccc(F)cc1", "inhibition": "80.7% (active)"}, {"smiles": "CS(=O)(=O)c1nc(-c2ccccc2)cc(C(F)(F)F)n1", "inhibition": "-5.3%"}, {"smiles": "COc1ccc(CCNC(=O)CSc2nc3ccccc3o2)cc1", "inhibition": "-19.1%"}, {"smiles": "Cc1ccc(CC(=O)Nc2ncc([N+](=O)[O-])s2)cc1", "inhibition": "-37.4%"}, {"smiles": "COc1ccc2nc(Nc3nc(CSc4nc5ccccc5[nH]4)cc(=O)[nH]3)nc(C)c2c1", "inhibition": "-25.6%"}, {"smiles": "Cn1c(Sc2ccccc2Cl)c(C=O)c2ccccc21", "inhibition": "41.9%"}, {"smiles": "O=C(O)c1ccc(NCc2cccnc2)c([N+](=O)[O-])c1", "inhibition": "-17.4%"}, {"smiles": "O=C(NC1=C(NC2CCS(=O)(=O)C2)C(=O)c2ccccc2C1=O)c1ccccc1", "note": "(stereo unspecified)", "inhibition": "104% (active)"}, {"smiles": "COc1ccc2c(/C=N/NS(=O)(=O)c3ccc(C)cc3)c[nH]c2c1", "inhibition": "-6.6%"}, {"smiles": "O=C(CCN1C(=O)c2ccccc2C1=O)OCN1C(=O)c2ccccc2C1=O", "inhibition": "11.2%"}]}]}
